Values joined by “and” are separate entries in the source; they are usually repeats but may differ in a detail not shown here. Equal entries are not always repeated. Records with an inconclusive call do not appear. Active and inactive are the calls of the source. Calls follow the shape of the dose curve; as a rule, active = well fitted inhibition curve with a large enough effect; inconclusive = small, poorly fitted or top-dose-only effect; inactive = flat fitted curve, though single readings scatter.
What was measured:
HaCat [1] = assay: Cytotoxic Profiling of Annotated Libraries Using Quantitative High-Throughput Screening (AID 1296008); details: Five cell lines viability, CellTiter-Glo ATP luminescence, 48-72 h; max response: hits give low values; as to max response: % is scaled to controls: 0 for no effect and ±100 for the full control effect
Summary of the method: (§1)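 Cells exposed to compounds for 48 or 72 hr at 37 degrees Celsius. Viability read as ATP-coupled luminescence with CellTiter-Glo after 10 min at room temperature.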

KB-3-1 = assay: as above; details: Five cell lines viability, CellTiter-Glo ATP luminescence, 48-72 h; max response: hits give low values
Summary of the method: as §1

NIH3T3 = assay: as above; details: Five cell lines viability, CellTiter-Glo ATP luminescence, 48-72 h; max response: hits give low values
Summary of the method: as §1

HACAT [2] = assay: qHTS assay to identify novel small-molecules to repurpose for Merkel cell carcinoma treatment (AID 1296009); details: MCC and control cell lines, CellTiter-Glo viability, 72 h; at 44.8 µM (top of the series) unless noted
Summary of the method: (§2)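 Cells were treated for 72 hr at 37 degree celsius with compounds in 8- or 11-point dose response. Viability was read by CellTiter-Glo luminescence, normalized to no-cell (cytotoxicity) and DMSO controls.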

MCC-13 = assay: as above; details: MCC and control cell lines, CellTiter-Glo viability, 72 h; series mostly up to 46 µM
Summary of the method: as §2

MCC-26 = assay: as above; details: MCC and control cell lines, CellTiter-Glo viability, 72 h; series mostly up to 46 µM
Summary of the method: as §2

MKL-1 = assay: as above; details: MCC and control cell lines, CellTiter-Glo viability, 72 h; series mostly up to 46 µM
Summary of the method: as §2

HEK293 = assay: Cytotoxic Profiling of Annotated Libraries Using Quantitative High-Throughput Screening (AID 1296008); details: Five cell lines viability, CellTiter-Glo ATP luminescence, 48-72 h; max response: hits give low values; as to max response: % is scaled to controls: 0 for no effect and ±100 for the full control effect
Summary of the method: as §1

MKL-2 = assay: qHTS assay to identify novel small-molecules to repurpose for Merkel cell carcinoma treatment (AID 1296009); details: MCC and control cell lines, CellTiter-Glo viability, 72 h; series mostly up to 46 µM
Summary of the method: as §2

PAD = assay: qHTS profiling for inhibitors of Plasmodium falciparum proliferation (AID 504749); details: P. falciparum in erythrocytes, SYBR Green DNA, 72 h; series mostly up to 28.7 µM
Summary of the method: (§3)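 P. falciparum-infected erythrocytes (0.3% parasitemia, 2.5% hematocrit) incubated with compound 72 h at 37 C, 5% CO2. Parasite DNA detected by SYBR Green after lysis, overnight at room temperature; normalised to 0.29 uM artemisinin and DMSO.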

PC15 = assay: as above; details: P. falciparum in erythrocytes, SYBR Green DNA, 72 h; series mostly up to 28.7 µM
Summary of the method: as §3

PC26 = assay: as above; details: P. falciparum in erythrocytes, SYBR Green DNA, 72 h; series mostly up to 28.7 µM
Summary of the method: as §3

PC49 = assay: as above; details: P. falciparum in erythrocytes, SYBR Green DNA, 72 h; series mostly up to 28.7 µM
Summary of the method: as §3

SC27B = assay: as above; details: P. falciparum in erythrocytes, SYBR Green DNA, 72 h; series mostly up to 28.7 µM
Summary of the method: as §3

TAB109 = assay: as above; details: P. falciparum in erythrocytes, SYBR Green DNA, 72 h; series mostly up to 28.7 µM
Summary of the method: as §3

TAB113 = assay: as above; details: P. falciparum in erythrocytes, SYBR Green DNA, 72 h; series mostly up to 28.7 µM
Summary of the method: as §3

TAB165 = assay: as above; details: P. falciparum in erythrocytes, SYBR Green DNA, 72 h; series mostly up to 28.7 µM
Summary of the method: as §3

W2 = assay: as above; details: P. falciparum in erythrocytes, SYBR Green DNA, 72 h; series mostly up to 28.7 µM
Summary of the method: as §3
Also: nearly all actives have a fitted effect of over 60% in size.
Potency is read from the fitted curve at half-maximal effect.

CC(C)(C)OC(=O)CN(Cc1ccc(Cl)cc1)Cc1ccc([N+](=O)[O-])s1
inactive: outcome (HaCat [1]) | max response (KB-3-1) 0.3% | max response (NIH3T3) 1.62% | outcome (HACAT [2]) | Potency (MCC-13) | Potency (MCC-26) | Potency (MKL-1)

CCCS(=O)(=O)Nc1ccc(F)c(C(=O)c2c[nH]c3ncc(-c4ccc(Cl)cc4)cc23)c1F
inactive: max response (HEK293) -5.51% | max response (HaCat [1]) -13.3% | max response (KB-3-1) 4.09% | Potency (MCC-13) | Potency (MCC-26) | Potency (MKL-1) | Potency (MKL-2)

OC[C@H](Cc1ccccc1)Nc1nc(Oc2ccc3c(c2)CCC3)nc2c1ncn2Cc1ccc(-c2ccccc2)cc1
active: Potency (HEK293) 8.33 µM
inactive: outcome (HaCat [1]) | max response (KB-3-1) -22.3% | max response (NIH3T3) 1.2% | outcome (HACAT [2]) | Potency (MCC-13) | Potency (MKL-1) | Potency (MKL-2)

O=C(Nc1cccnc1)N1CCC(Cc2cccc(Oc3ccc(C(F)(F)F)cn3)c2)CC1
active: Potency (HEK293) 10.5 µM and 8.2 µM | Potency (MKL-2) 16.6 µM
inactive: max response (HaCat [1]) -12.8%

c1ccc(-c2nn3c(c2-c2ccnc4cc(OCCN5CCOCC5)ccc24)CCC3)nc1
inactive: max response (KB-3-1) 6.43% | Potency (MCC-13) | Potency (MCC-26) | Potency (MKL-1) | Potency (MKL-2)
active: Potency (NIH3T3) 5.26 µM

Cc1ccc(N(CC2=NCCN2)c2cccc(O)c2)cc1
inactive: Potency (PAD) | Potency (PC15) | Potency (PC26) | Potency (PC49) | Potency (SC27B) | Potency (TAB109) | Potency (TAB113) | Potency (TAB165) | Potency (W2) | max response (KB-3-1) 5.53% and -7.75% | max response (NIH3T3) -17.8% and -24.2% | outcome (HACAT [2]) | Potency (MCC-13) | Potency (MKL-1) | Potency (MKL-2)

CCc1cncnc1N1CCN(Cc2nc3ccc(C(F)(F)F)cc3[nH]2)CC1
inactive: max response (HaCat [1]) -29.7% | Potency (MCC-13) | Potency (MCC-26) | Potency (MKL-1) | Potency (MKL-2)
active: Potency (HEK293) 14.8 µM and 13 µM

CS(=O)(=O)c1cccc(CNc2nc(Nc3ccc4c(c3)CCC(=O)N4)ncc2C(F)(F)F)c1
active: Potency (HEK293) 18.4 µM | Potency (KB-3-1) 18.7 µM | Potency (NIH3T3) 8.2 µM
inactive: Potency (MCC-13) | Potency (MCC-26) | Potency (MKL-2)

Cc1cccc(-c2nn(C(=S)Nc3ccccc3)cc2-c2ccnc3ccccc23)n1
inactive: max response (HaCat [1]) -21.4% | max response (KB-3-1) -23.5% | Potency (MCC-13) | Potency (MCC-26) | Potency (MKL-1) | Potency (MKL-2)

COCCNCCCn1c(C(=O)CF)c(-c2ccc(C)cc2)c2c(N)ncnc21
inactive: max response (HaCat [1]) -0.681% | max response (KB-3-1) -1.17% | Potency (MCC-13) | Potency (MCC-26) | Potency (MKL-1) | Potency (MKL-2)

Cc1cc2c(C(C)C)c(O)c(O)c(C=O)c2c(O)c1-c1c(C)cc2c(C(C)C)c(O)c(O)c(C=O)c2c1O
active: Potency (HEK293) 23.5 µM | Potency (KB-3-1) 9.35 µM | Potency (MKL-1) 13.3 µM
inactive: Potency (MCC-13)

CCOC(=O)N1CCC(=C2c3ccc(Cl)cc3CCc3cccnc32)CC1
active: Potency (PAD) 3.16 µM | Potency (PC15) 11.2 µM | Potency (PC26) 12 µM | Potency (PC49) 4.47 µM | Potency (SC27B) 6.31 µM | Potency (TAB165) 2.51 µM | Potency (W2) 8.49 µM | Potency (HEK293) 18.7 µM and 18.8 µM
inactive: Potency (TAB109) | max response (HaCat [1]) -16.9% and -8.21% | outcome (KB-3-1) | max response (NIH3T3) -21% and -12% | Potency (MCC-13) | Potency (MKL-1) | Potency (MKL-2)

CCn1c(-c2nonc2N)nc2c(C#CC(C)(C)O)ncc(OC[C@H]3CCCNC3)c21
active: Potency (HEK293) 0.0469 µM | Potency (KB-3-1) 9.35 µM
inactive: outcome (HaCat [1]) | outcome (NIH3T3) | outcome (HACAT [2]) | Potency (MCC-13) | Potency (MCC-26) | Potency (MKL-1) | Potency (MKL-2)

N[C@@H]1CONC1=O
inactive: Potency (PAD) | Potency (PC15) | Potency (PC26) | Potency (PC49) | Potency (SC27B) | Potency (TAB113) | Potency (TAB165) | Potency (W2)

COc1ccc2nc(S(=O)Cc3ncc(C)c(OC)c3C)[nH]c2c1 (centres undefined)
inactive: Potency (PC15) | Potency (PC49) | Potency (SC27B) | Potency (TAB109) | Potency (TAB113) | outcome (HaCat [1]) | max response (KB-3-1) -5.29% | max response (NIH3T3) -7.21% and -1.13% | outcome (HACAT [2]) | Potency (MCC-13) | Potency (MKL-1) | Potency (MKL-2)

CCn1cc(C(=O)O)c(=O)c2cc(F)c(N3CCNC(C)C3)c(F)c21 (centres undefined)
inactive: outcome (HACAT [2]) | Potency (MCC-13) | Potency (MCC-26) | Potency (MKL-1) | Potency (MKL-2)

CC(=O)NC(C)c1ccc(Oc2ccc(OC(C)C)cc2)cc1 (centres undefined)
inactive: max response (HaCat [1]) -3.76% | max response (KB-3-1) 7.61% | Potency (MCC-13) | Potency (MCC-26) | Potency (MKL-1)
active: Potency (HEK293) 14.8 µM

Nc1nccc(-c2ccc3noc(-c4ccc(Cl)cc4)c3c2)n1
inactive: max response (HaCat [1]) -32.6% | max response (KB-3-1) 5.59% | max response (NIH3T3) -8.8% | Potency (MCC-13) | Potency (MKL-1) | Potency (MKL-2)

Fc1ccc(Cl)cc1-c1nc(Nc2ccncc2)c2nccnc2n1
inactive: outcome (HaCat [1]) | max response (KB-3-1) 2.67% | max response (NIH3T3) -15.4% | outcome (HACAT [2]) | Potency (MCC-13) | Potency (MCC-26) | Potency (MKL-1) | Potency (MKL-2)

CCOC(=O)C1=C[C@@]2(CC)CCCN3CCc4c(n1c1ccccc41)[C@H]32
active: Potency (PC26) 15.1 µM | Potency (W2) 4.78 µM

N#Cc1ccc(C(c2ccc(C#N)cc2)n2cncn2)cc1
inactive: Potency (PAD) | Potency (PC15) | Potency (PC26) | Potency (PC49) | Potency (SC27B) | Potency (TAB109) | Potency (TAB113) | Potency (TAB165) | Potency (W2) | max response (HaCat [1]) 2.76% | max response (KB-3-1) -0.837% and -6.35% | max response (NIH3T3) 2.6% | Potency (MCC-13) | Potency (MCC-26) | Potency (MKL-2)

NC(=O)c1ccc(-c2nc(-c3ccc4c(c3)OCCO4)c(-c3ccccn3)[nH]2)cc1
inactive: max response (HaCat [1]) -0.259% | max response (NIH3T3) -6.71% | Potency (MCC-13) | Potency (MKL-1)

From PubChem BioAssay (NCATS)
